Shown are actives, neighbours in structure and some others; about 19% of the full set was active somewhere.
HT1080 IDH1KD tx = kills HT-1080 cells with IDH1 knockdown. HT-1080 IDH1 knockdown viability, ATP luminescence, 48 h. Potency, µM (top dose mostly 46.1 µM), for inactives: at the highest dose activity, negative = toxicity, usual class: cytotoxic. hit rate 2% among 360,000;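 further: potency means the concentration at half of the fitted maximal effect; 0% = DMSO wells and -100% = cell-free medium wells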
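In this qHTS, HT-1080 cells depleted of IDH1 are exposed for 48 h at 37 °C to compound titrations. Toxicity is scored from CellTiter-Glo luminescence, with DMSO as full viability and medium alone as none.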
HT1080-NT tox = kills 2HG-producing HT-1080-NT fibrosarcoma cells; Potency, µM (series often up to 46.1 µM), for the others: at the top dose activity, negative = less viability, usual class: cytotoxic; AID 686970; hit rate 1.6% among 360,000; HT-1080-NT fibrosarcoma viability, CellTiter-Glo ATP luminescence, 48 h;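 further: NT is the 2HG producing partner of a matched IDH1 knockdown line; potency means the concentration at half of the fitted maximal effect; 0% = DMSO-treated cells and -100% = media-only wells without cells; nearly all actives have a fitted effect of over 55% in size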
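Compounds were tested in concentration-response format on HT-1080-NT cells for 48 hours at 37 degrees C. Cell viability came from CellTiter-Glo luminescence; curves were classified by r2, response magnitude and activity.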
TDP1 cell CPT = DT40-hTDP1 cell growth loss with CPT | chicken DT40 Tdp1-/-;hTDP1 cells + 20 nM CPT, ATP luminescence, 48 h | Potency, µM (doses to about 46.2 µM), for the others: top-dose activity change, negative = growth inhibition, most hits filed as inhibitors | hit rate 12% among 420,000 | AID 686979; further: potency means the concentration at half of the fitted maximal effect; nearly all actives have a fitted effect of over 55% in size
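Chicken DT40 Tdp1-/- cells complemented with human TDP1, 400 cells/well, exposed to compounds plus 20 nM camptothecin for at least 48 h at 37 C; viability read as ATP content by CellTiter-Glo luminescence.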
ELG1 DNA repair = blocks ELG1-dependent DNA repair in HEK293T cells; hit rate 2.3% among 330,000; HEK293T ELG1-luciferase reporter, luminescence, 16 h; DNA damage induced by 5-fluorouridine; Potency, µM (doses to about 46.1 µM), for inactives: top-dose activity change, negative = inhibition, usual class: inhibitors; AID 504467; further: potency means the concentration at half of the fitted maximal effect; nearly all actives have a fitted effect of over 55% in size
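Quantitative HTS, concentration-response format. 2,000 cells/well co-treated with 5-fluorouridine and compound, 16 hr in 5% CO2 at 37 °C; ONE-Glo luminescence read after 30 min.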
IL-1B inflam inh = inflammasome signaling inhibition, IL-1 beta readout. AID 743279. hit rate 4.7% among 360,000. activity change, % at 57.5 µM. THP-1 LPS/ATP IL-1B secretion, AlphaLISA, 16 h; active compounds read low; in the data active means activity change below about -50%; inconclusive means mostly about -30% to -49%
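THP-1 cells pretreated 1 hr with compounds (up to 57.5 uM final), then stimulated with LPS (250 ng/mL final) plus ATP (1.25 mM final); secreted IL-1B measured by AlphaLISA after 16 hr, decreased signal indicating inhibition.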
DT40 TDP1 no CPT = qHTS for Inhibitors of human tyrosyl-DNA phosphodiesterase 1 (TDP1): qHTS in cells in absence of CPT; AID 686978, 2013; DT40 Tdp1-/- hTDP1 cells, no CPT, ATP luminescence, 48 h; hit rate 15% among 420,000; Potency, µM (top dose mostly 46.2 µM), for inactives: at the top dose activity change, negative = growth inhibition, actives largely listed as inhibitors; further: potency means the concentration at half of the fitted maximal effect; nearly all actives have a fitted effect of over 55% in size
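Compound effects on proliferation are scored in DT40 Tdp1-/-;hTDP1 cells in the absence of CPT. ATP levels (CellTiter-Glo luminescence) are recorded after a ≥48 hr, 37 °C incubation.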
* hit, by the source's call. Unless noted, the call rests on the fitted dose curve; in most records, active means well fitted curve in the direction sought with a large enough effect; inconclusive means small, poorly fitted or top-dose-only effect, or another doubt; inactive means no such curve, though single readings can be large; an effect the other way counts as inactive or inconclusive. Unless noted, on the % scale 0 is the no-effect control and ±100 the full control effect.

How did c1ccc(-c2csc(Nc3ncccn3)n2)cc1 do in these assays?
HT1080 IDH1KD tx: 6%; HT1080-NT tox: 12%; TDP1 cell CPT: inconclusive; ELG1 DNA repair: inconclusive; IL-1B inflam inh: 39; DT40 TDP1 no CPT: inconclusive

What do the screens show for `O=C(CCN(CCO)Cc1ccccc1)Nc1ccc(Br)cc1`?
HT1080 IDH1KD tx: inconclusive; HT1080-NT tox: inconclusive; TDP1 cell CPT: inconclusive; ELG1 DNA repair: 14%; IL-1B inflam inh: 0; DT40 TDP1 no CPT: inconclusive

Results for COc1cc(OC)cc(C2=Cc3ccccc3C(CC(C)=O)N2c2ccc(C#CCCO)cc2)c1 (centres undefined) ?
HT1080 IDH1KD tx: inconclusive; HT1080-NT tox: inconclusive; TDP1 cell CPT: 21µM*; IL-1B inflam inh: -19; DT40 TDP1 no CPT: inconclusive

What do the screens show for `CN(C)c1ccc(-c2csc(C(O)c3cccc(Cl)c3)n2)cc1` (centres undefined)?
HT1080 IDH1KD tx: inconclusive; HT1080-NT tox: -26%; TDP1 cell CPT: 21µM*; IL-1B inflam inh: -7; DT40 TDP1 no CPT: 21µM*

How did CCCN1CNc2c(c(=O)[nH]c(=S)n2CCc2ccc(Cl)c(Cl)c2)C1 do in these assays?
HT1080 IDH1KD tx: 14%; HT1080-NT tox: 2%; TDP1 cell CPT: inconclusive; DT40 TDP1 no CPT: inconclusive

Results for CO/N=C1\CN(c2nc3c(cc2F)c(=O)c(C(=O)O)cn3C2CC2)CC1CN (centres undefined) ?
TDP1 cell CPT: 4.6µM*; DT40 TDP1 no CPT: 4.6µM*

What do the screens show for `COCOCCn1cc(CN2CCS(=O)(=O)N(Cc3ccc(-c4ccc(Cl)c(Cl)c4)cc3)C(C)C2=O)nn1` (centres undefined)?
HT1080 IDH1KD tx: inconclusive; HT1080-NT tox: 23µM*; TDP1 cell CPT: 4.1µM*; IL-1B inflam inh: -16; DT40 TDP1 no CPT: 4.1µM*

How did Cc1ccc(NC(=O)CSc2nnc(N)s2)c(C)c1 do in these assays?
TDP1 cell CPT: -3%; DT40 TDP1 no CPT: 1%

How did CN(CC(=O)Nc1ccc(Br)cc1)Cc1ccccc1 do in these assays?
HT1080 IDH1KD tx: 5%; HT1080-NT tox: -1%; TDP1 cell CPT: -26%; ELG1 DNA repair: inconclusive; IL-1B inflam inh: -81*; DT40 TDP1 no CPT: -29%

What do the screens show for `CCCSc1nn2c(=O)c3ccccc3nc2s1`?
HT1080 IDH1KD tx: -11%; HT1080-NT tox: -2%; TDP1 cell CPT: 18µM*; ELG1 DNA repair: inconclusive; IL-1B inflam inh: 15; DT40 TDP1 no CPT: -22%

How did O=C(CN1C(=O)C(c2ccc(F)cc2)=NC12CCCCCC2)Nc1ccccc1Cl do in these assays?
TDP1 cell CPT: inconclusive; DT40 TDP1 no CPT: 23µM*

What do the screens show for `COc1cc2c(CCNC(C)=O)c[nH]c2cc1Cl`?
HT1080 IDH1KD tx: 0%; HT1080-NT tox: -17%; TDP1 cell CPT: 7%; ELG1 DNA repair: 23%; IL-1B inflam inh: 2; DT40 TDP1 no CPT: -3%

What do the screens show for `Cc1cc(SCC(=O)Nc2c(C)n(C)n(-c3ccccc3)c2=O)nc2ccccc12`?
HT1080 IDH1KD tx: 6%; HT1080-NT tox: 4%; TDP1 cell CPT: 6%; ELG1 DNA repair: 5%; IL-1B inflam inh: -9; DT40 TDP1 no CPT: 10%

How did O=C(NNC(=S)NC(=O)C12CC3CC(CC(C3)C1)C2)c1ccncc1 do in these assays?
HT1080 IDH1KD tx: 7.9µM*; HT1080-NT tox: 13µM*; TDP1 cell CPT: inconclusive; ELG1 DNA repair: 2%; IL-1B inflam inh: 46; DT40 TDP1 no CPT: inconclusive

What do the screens show for `O=C(CCc1nc2ccccc2c(=O)[nH]1)NNC(=O)c1cccc(Cl)c1`?
HT1080 IDH1KD tx: -6%; HT1080-NT tox: -10%; TDP1 cell CPT: -1%; ELG1 DNA repair: -6%; IL-1B inflam inh: 19; DT40 TDP1 no CPT: -5%

How did CC1C(O)=C(c2nc3ccccc3[nH]2)C(=N)N1c1ccccc1 (centres undefined) do in these assays?
HT1080 IDH1KD tx: inconclusive; HT1080-NT tox: inconclusive; TDP1 cell CPT: inconclusive; ELG1 DNA repair: inconclusive; IL-1B inflam inh: 11; DT40 TDP1 no CPT: 21µM*

How did C[N+](C)(C)CCN(Cc1ccc(Cl)cc1)c1ccccn1 do in these assays?
HT1080 IDH1KD tx: -13%; HT1080-NT tox: -1%; TDP1 cell CPT: 18µM*; ELG1 DNA repair: -2%; IL-1B inflam inh: -28; DT40 TDP1 no CPT: 16µM*

Results for Cc1nc(-c2ccccn2)nc(SCC(=O)c2ccc(F)cc2)c1Cl ?
HT1080 IDH1KD tx: 0%; HT1080-NT tox: -4%; TDP1 cell CPT: inconclusive; ELG1 DNA repair: inconclusive; IL-1B inflam inh: -12; DT40 TDP1 no CPT: inconclusive

What do the screens show for `CCCCc1ccc(NC(=O)CSc2nc(=O)n(CCN(CC)CC)c3c2CCCC3)cc1`?
HT1080 IDH1KD tx: inconclusive; HT1080-NT tox: inconclusive; TDP1 cell CPT: inconclusive; ELG1 DNA repair: 12%; IL-1B inflam inh: -78*; DT40 TDP1 no CPT: 23µM*

What do the screens show for `Cc1[nH]c2ccc(F)cc2c1CCN(Cc1ccncc1)C(=S)Nc1ccccc1`?
HT1080 IDH1KD tx: -19%; HT1080-NT tox: -28%; TDP1 cell CPT: -9%; ELG1 DNA repair: inconclusive; IL-1B inflam inh: -70*; DT40 TDP1 no CPT: -25%

How did Cc1ccc(OCC(=O)NCCNC(=O)c2cnccn2)cc1C do in these assays?
HT1080 IDH1KD tx: -2%; HT1080-NT tox: 11%; TDP1 cell CPT: -29%; ELG1 DNA repair: 27%; IL-1B inflam inh: 10; DT40 TDP1 no CPT: -14%

How did C/C=C(/C)C(=O)O[C@H]1[C@@H](O)c2c(ccc3ccc(=O)oc23)OC1(C)C do in these assays?
HT1080 IDH1KD tx: -3%; HT1080-NT tox: -2%; TDP1 cell CPT: inconclusive; ELG1 DNA repair: 6%; IL-1B inflam inh: 0; DT40 TDP1 no CPT: -29%

Results for O=[N+]([O-])c1cccc(/C=N/Nc2nnc(-c3ccccc3)c(-c3ccccc3)n2)c1 ?
HT1080 IDH1KD tx: -2%; HT1080-NT tox: 3%; TDP1 cell CPT: 9.2µM*; ELG1 DNA repair: -3%; IL-1B inflam inh: 19; DT40 TDP1 no CPT: 9.2µM*

How did CCOC(=O)c1ccc(S(=O)(=O)NNC(=O)Cc2csc(C)n2)cc1 do in these assays?
HT1080 IDH1KD tx: 0%; HT1080-NT tox: 14%; TDP1 cell CPT: -3%; ELG1 DNA repair: 13%; IL-1B inflam inh: -3; DT40 TDP1 no CPT: -4%

How did Cc1ccc(-c2noc(CCCC(=O)NC3CCCCC3)n2)cc1 do in these assays?
HT1080 IDH1KD tx: -11%; HT1080-NT tox: -14%; TDP1 cell CPT: inconclusive; ELG1 DNA repair: inconclusive; IL-1B inflam inh: 12; DT40 TDP1 no CPT: 13µM*
